Reference: PubChem BioAssay (NCATS)
Records with an inconclusive call do not appear. Calls of active or inactive are those of the source. Calls come from the whole dose curve; as a rule, active = well fitted inhibition curve with a large enough effect; inconclusive = small, poorly fitted or top-dose-only effect; inactive = flat fitted curve, though single readings scatter.

Legend:
Experiment in all cases: qHTS profiling for inhibitors of Plasmodium falciparum proliferation (AID 504749); note: nearly all actives have a fitted effect of over 60% in size
Conditions in all cases: P. falciparum in erythrocytes, SYBR Green DNA, 72 h; series mostly up to 28.7 µM
JCK = test system: JCK
Method in brief: (§1)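 Readout was DNA-dye fluorescence from lysed cultures, ex 485/em 535 nm. Parasitized red cells had grown 72 h with compound; data scaled between 0.29 uM artemisinin and DMSO wells and corrected using vehicle-only plates.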

N140 = test system: N140
Method in brief: as §1

P93_24 = test system: P93_24
Method in brief: as §1

P94_40 = test system: P94_40
Method in brief: as §1

PAD = test system: PAD
Method in brief: as §1

PC15 = test system: PC15
Method in brief: as §1

PC26 = test system: PC26
Method in brief: as §1

PC49 = test system: PC49
Method in brief: as §1

SC27B = test system: SC27B
Method in brief: as §1

TAB109 = test system: TAB109
Method in brief: as §1

Measured: Potency
Potency is the fitted concentration of half-maximal effect.

CCOc1cc(OCC)c(C(=O)CCC(=O)O)cc1OCC
inactive: JCK | N140 | P93_24 | P94_40 | PAD | PC15 | PC26 | PC49 | SC27B | TAB109

C#C[C@]1(O)CC[C@H]2[C@@H]3CCC4=CC(=O)CC[C@@H]4[C@H]3CC[C@@]21CC
inactive: JCK | N140 | P93_24 | P94_40 | PAD | PC15 | PC26 | PC49 | SC27B | TAB109

Cc1cccc(C)c1NC(=O)c1ccccc1C(=O)O
inactive: JCK | N140 | P93_24 | P94_40 | PAD | PC15 | PC26 | PC49 | SC27B | TAB109

O=c1[nH]c(=O)n([C@H]2C[C@H](O)[C@@H](CO)O2)cc1F
inactive: JCK | N140 | P93_24 | P94_40 | PAD | PC15 | PC26 | PC49 | SC27B | TAB109

C[C@@H](O)[C@H]1C(=O)N2C(C(=O)O)=C(S[C@@H]3CN[C@H](CNS(N)(=O)=O)C3)[C@H](C)[C@H]12
inactive: JCK | N140 | P93_24 | P94_40 | PAD | PC15 | PC26 | PC49 | SC27B | TAB109

CC(=O)Nc1ccc(OC(=O)c2ccccc2OC(C)=O)cc1
inactive: JCK | N140 | P93_24 | P94_40 | PAD | PC15 | PC26 | PC49 | SC27B | TAB109

Cc1ccc(S(=O)(=O)NC(=O)NC2CCCC2)cc1
inactive: JCK | N140 | P93_24 | P94_40 | PAD | PC15 | PC26 | PC49 | SC27B | TAB109

O=C(Nc1cccc(C2=NCCN2)c1)Nc1cccc(C2=NCCN2)c1
active: JCK 5010 nM | N140 4470 nM | P93_24 1780 nM | P94_40 1120 nM | PAD 3160 nM | PC15 3980 nM | PC26 8490 nM | PC49 5620 nM | TAB109 2820 nM

CC(C)CCCC(C)N (stereo not given)
inactive: JCK | N140 | P93_24 | P94_40 | PAD | PC15 | PC26 | PC49 | SC27B | TAB109

CC(C)(C)NC[C@H](O)COc1cccc2c1CCCC2=O
inactive: JCK | N140 | P93_24 | P94_40 | PAD | PC15 | PC26 | PC49 | SC27B | TAB109

CC(C)Cc1ccc(CC(=O)O)cc1
inactive: JCK | N140 | P93_24 | P94_40 | PAD | PC15 | PC26 | PC49 | SC27B | TAB109

CCC(CC)(CC(=O)Nc1cccc(/C=C/c2nc(C3CCC3)cs2)c1)C(=O)O
inactive: JCK | N140 | P93_24 | P94_40 | PAD | PC15 | PC26 | PC49 | SC27B | TAB109

CCc1oc2ccccc2c1C(=O)c1cc(I)c(O)c(I)c1
inactive: JCK | N140 | P93_24 | P94_40 | PAD | PC15 | PC26 | PC49 | SC27B | TAB109

CCOC(=O)Nc1ccc2c(c1)N(C(=O)CCN1CCOCC1)c1ccccc1S2
inactive: JCK | N140 | P93_24 | P94_40 | PAD | PC15 | PC26 | PC49 | SC27B | TAB109

O=C(O)c1ccc(S(=O)(=O)N(Cl)Cl)cc1
inactive: JCK | N140 | P93_24 | P94_40 | PAD | PC15 | PC26 | PC49 | SC27B | TAB109

Oc1ccccc1C=NCc1ccccc1
inactive: JCK | N140 | P93_24 | P94_40 | PAD | PC15 | PC26 | PC49 | SC27B | TAB109

O=C1C(=O)c2ccccc2C(O)=C1C1CCC(c2ccc(Cl)cc2)CC1 (stereo not given)
active: JCK 5.6 nM | N140 5 nM | P93_24 4 nM | P94_40 7.1 nM | PAD 4.5 nM | PC15 4.5 nM | PC26 5.7 nM | PC49 5 nM | SC27B 0.7 nM | TAB109 2.5 nM

C/C=C/C=N/NC(=O)c1ccncc1
inactive: JCK | N140 | P93_24 | P94_40 | PAD | PC15 | PC26 | PC49 | SC27B | TAB109

CCCCCCCC/C=C\CCCCCCCCN
inactive: JCK | N140 | P93_24 | P94_40 | PAD | PC15 | PC26 | PC49 | SC27B | TAB109

Cc1c(-c2ccccc2)oc2c(C(=O)OCCN3CCCCC3)cccc2c1=O
inactive: JCK | N140 | P93_24 | P94_40 | PAD | PC15 | PC26 | PC49 | SC27B | TAB109

N=C(N)N1CCc2ccccc2C1
inactive: JCK | N140 | P93_24 | P94_40 | PAD | PC15 | PC26 | PC49 | SC27B | TAB109

NC(N)=NCc1cccc(I)c1
inactive: JCK | N140 | P93_24 | P94_40 | PAD | PC15 | PC26 | PC49 | SC27B | TAB109

CC1(COc2ccc(CC3SC(=O)NC3=O)cc2)CCCCC1 (stereo not given)
inactive: JCK | N140 | P93_24 | P94_40 | PAD | PC15 | PC26 | PC49 | SC27B | TAB109

CCN(CC)CCNC(=O)COc1ccc(OC)cc1
inactive: JCK | N140 | P93_24 | P94_40 | PAD | PC15 | PC26 | PC49 | SC27B | TAB109

CCOC(=O)C(C#N)=C(c1ccccc1)c1ccccc1
inactive: JCK | N140 | P93_24 | P94_40 | PAD | PC15 | PC26 | PC49 | SC27B | TAB109

O=C1C(O)=C(O)C(=O)C(O)=C1O
inactive: JCK | N140 | P93_24 | P94_40 | PAD | PC15 | PC26 | PC49 | SC27B | TAB109

CC1=C(C(=O)O)N2C(=O)[C@@H](NC(=O)[C@H](N)c3ccccc3)[C@H]2SC1
inactive: JCK | N140 | P93_24 | P94_40 | PAD | PC15 | PC26 | PC49 | SC27B | TAB109

FC1(F)C(F)(F)C(F)(F)C2(F)C(F)(F)C(F)(F)C(F)(F)C(F)(F)C2(F)C1(F)F (stereo not given)
inactive: JCK | N140 | P93_24 | P94_40 | PAD | PC15 | PC26 | PC49 | SC27B | TAB109

COc1ccccc1N1CCN(CCCCNC(=O)c2ccc(-c3ccc(C(C)=O)cc3)cc2)CC1
inactive: JCK | N140 | P93_24 | P94_40 | PAD | PC15 | PC26 | PC49 | SC27B | TAB109

O=C(Nc1ncc([N+](=O)[O-])s1)c1cccs1
inactive: JCK | N140 | P93_24 | P94_40 | PAD | PC15 | PC26 | PC49 | SC27B | TAB109

Cc1c[nH]c2ccccc12
inactive: JCK | N140 | P93_24 | P94_40 | PAD | PC15 | PC26 | PC49 | SC27B | TAB109

CCCc1ncc(C[n+]2ccccc2C)c(N)n1
inactive: JCK | N140 | P93_24 | P94_40 | PAD | PC15 | PC26 | PC49 | SC27B | TAB109

OCc1ccccn1
inactive: JCK | N140 | P93_24 | P94_40 | PAD | PC15 | PC26 | PC49 | SC27B | TAB109

Cc1cc(C)cc(OCC2CNC(=O)O2)c1 (stereo not given)
inactive: JCK | N140 | P93_24 | P94_40 | PAD | PC15 | PC26 | PC49 | SC27B | TAB109

COc1cc(C(=O)N2CCCCCCC2)cc(OC)c1OC
inactive: JCK | N140 | P93_24 | P94_40 | PAD | PC15 | PC26 | PC49 | SC27B | TAB109

Cn1c(=O)c2[nH]c(Br)nc2n(C)c1=O
inactive: JCK | N140 | P93_24 | PAD | PC15 | PC26 | PC49 | SC27B

CCC(C(=O)OCCOCCN(CC)CC)c1ccccc1 (stereo not given)
inactive: JCK | N140 | P93_24 | PAD | PC15 | PC26 | PC49 | SC27B

CC(=O)O[C@]1(C(C)=O)CC[C@H]2[C@@H]3C=C(Cl)C4=CC(=O)CC[C@]4(C)[C@H]3CC[C@@]21C
inactive: JCK | PC49
active: P93_24 11200 nM | P94_40 11200 nM | PC26 13500 nM | SC27B 8910 nM

Cc1cc(-c2ccccc2)nnc1NCCN1CCOCC1
inactive: JCK | N140 | P93_24 | P94_40 | PC26 | PC49 | SC27B

NS(=O)(=O)c1ccc(Cl)c(S(N)(=O)=O)c1
inactive: JCK | N140 | PAD | PC15 | PC26 | PC49 | SC27B | TAB109

O=[N+]([O-])c1cccc(S(=O)(=O)NCCNS(=O)(=O)c2cccc([N+](=O)[O-])c2)c1
inactive: JCK | N140 | P93_24 | P94_40 | PC49 | SC27B

O=C(Oc1cccc2cccnc12)c1ccccc1
inactive: JCK | N140 | P93_24 | P94_40 | PAD | PC15 | PC49 | SC27B | TAB109

OC(C#CCN1CCCC1)(c1ccccc1)c1ccccc1
inactive: JCK | PC15
active: N140 11200 nM

Clc1cccc(C(c2ccc3nc[nH]c3c2)n2ccnc2)c1 (stereo not given)
active: N140 10000 nM | P93_24 7080 nM | PC15 12600 nM | SC27B 10000 nM
inactive: JCK | PC49

Cc1ncc(CO)c(C=O)c1O
inactive: JCK | N140 | P93_24 | P94_40 | PAD | PC15 | PC49 | SC27B | TAB109

CCc1ccc(C(=O)C(C)CN2CCCCC2)cc1 (stereo not given)
inactive: JCK | N140 | P94_40 | PAD | PC15 | PC26 | PC49 | SC27B | TAB109

CC(=O)N[C@@H](CCC(=O)O)C(=O)O
inactive: JCK | N140 | P93_24 | PAD | PC15 | PC26 | PC49 | SC27B | TAB109

O[C@@H](c1cc(C(F)(F)F)nc2c(C(F)(F)F)cccc12)[C@H]1CCCCN1
active: JCK 17800 nM | N140 10 nM | P93_24 31.6 nM | P94_40 12.6 nM | PAD 11.2 nM | PC26 47.8 nM | SC27B 25.1 nM | TAB109 15.8 nM
